# Unmarked numbers belong to inactive results. Results filed as inconclusive are left out. Calls of active or inactive are those of the source. The call rests on the fitted dose curve; in most records, active means well fitted curve in the direction sought with a large enough effect; inconclusive means small, poorly fitted or top-dose-only effect, or another doubt; inactive means no such curve, though single readings can be large; an effect the other way counts as inactive or inconclusive.
# Experiments:
# [1] = qHTS Assay for Identifying Gametocytocidal Compounds (AID 743244);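 further: on the % scale 0 is the no-effect control and ±100 the full control effect; actives lower the fluorescent signal which means gametocytes are killed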; settings: P. falciparum 3D7 stage III-V gametocytes, alamarBlue, 72 h; max response: stronger effect = lower value
# Method in brief: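 Using 20,000 stage III–V 3D7 gametocytes per well, compounds were incubated 72 h under 37 °C/5% CO2. Viability was then assessed by 24 h alamarBlue reduction, measured fluorometrically at 525/598 nm.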
# [2] = qHTS for small molecule inhibitors of Yes1 kinase: Counter Assay (AID 686950);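 further: no kinase present so only ADP-Glo detection of a fixed ADP amount is tested; luminescence from ADP-Glo reporting ADP in a fixed ATP and ADP mixture; series mostly up to about 77 µM; 0% = DMSO wells with ATP plus ADP and -100% = ATP-only wells without ADP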
# Method in brief: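 Luminescence read-out from ADP-Glo quantifies a fixed ADP amount (0.02 mM ADP with 0.08 mM ATP) after 60 min at room temperature; signal is normalized between DMSO wells with ATP/ADP and with 0.1 mM ATP alone.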
Compound,max response [1] [%],outcome [2]
COc1ccc(CC2c3cc(OC)c(OC)cc3CC[N+]2(C)CCC(=O)OCCCCCOC(=O)CC[N+]2(C)CCc3cc(OC)c(OC)cc3C2Cc2ccc(OC)c(OC)c2)cc1OC (configuration not stated),8.81,–
C1=CCOCc2cc(ccc2OCCN2CCCC2)Nc2nccc(n2)-c2cccc(c2)OCC1,–,inactive
CNc1nccc(-c2cccnc2Oc2cc(C(=O)Nc3cccc(C(F)(F)F)c3)ccc2C)n1,8.44,inactive
COc1cc(C(=O)NS(=O)(=O)c2ccccc2C)ccc1Cc1cn(C)c2ccc(NC(=O)OC3CCCC3)cc12,2.7,–
CS(=O)(=O)N1CCN(Cc2cc3nc(-c4cccc5[nH]ncc45)nc(N4CCOCC4)c3s2)CC1,–,inactive
CC(C)c1ccccc1Cc1cc(C(=O)Nc2ccc(S(=O)(=O)c3ccccc3C(C)(C)C)cc2)c(O)c(O)c1O,–,inactive

# Reference: PubChem BioAssay (NCATS)
